Compound activity as filed in PubChem.
KLF5 inhibitor: inhibitors of KLF5 expression; DLD-1 KLF5 promoter-luciferase reporter, luminescence; inhibition, % at 5 µM; 290,000 tested, 0.23% active; AID 1700;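 active means inhibition above a per-plate limit of that plate's mean compound inhibition plus 3 SD, cut at about 60% in these data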;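 further: higher means less KLF5 promoter-driven luciferase light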
BaF3 parental: parental Ba/F3 viability inhibition as JAK2V617F counter-screen | 220,000 tested, 1.1% active | AID 1486 | inhibition, % at 5.6 µM | CellTiter-Glo ATP luminescence;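 active means inhibition above a per-campaign cutoff, the mean inhibition of all tested compounds plus 3 SD, cut at about 27% in these data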
IEC-6 tox: kills IEC-6 intestinal cells in KLF5 counter-screen | inhibition, % at 5 µM | 290,000 tested, 0.78% active | IEC-6 cytotoxicity, luminescence viability | AID 1825
APP 5UTR inh: APP translation inhibition; SH-SY5Y APP 5'UTR-luciferase reporter, luminescence; inhibition, % at 2 µM; 190,000 tested, 0.82% active; AID 1285;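 active means inhibition above a set limit, derived from the sample mean plus 3 SD, cut at about 45% in these data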
Ba/F3 V617F tox: lowers viability of Ba/F3 cells expressing EpoR and JAK2V617F; 220,000 tested, 1.1% active; inhibition, % at 5.6 µM; ATP luminescence;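 active means inhibition above the campaign mean plus 3 SD over all tested compounds, cut at about 24% in these data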;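 further: cytokine-independent growth of Ba/F3 cells driven by EpoR plus mutant JAK2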
IEC-6 tox confirm: IEC-6 cytotoxicity, confirmation assay | shares compounds with IEC-6 tox | IEC-6 rat intestinal epithelial viability, luminescence | inhibition, % at 5 µM | 1,900 tested, 63% active | AID 1907
Each line names hits and unclear results; the compound was inactive in the other large screens (follow-up assays come after a bar, where shown). Compounds with a hit are over-represented: about 1.9% of the library has one in this group of screens. Unless noted, no stated cut-off is given here; in the data, active means inhibition above about 22%; inactive means the rest.

CCN(CC)CCNC(=O)c1cc2c(-c3ccc(Cl)cc3)nn(C)c2s1	none
CSCCOC(=O)c1[nH]c2c(c1C)C(=O)CC(c1ccco1)C2 (centres undefined)	BaF3 parental 73, IEC-6 tox 74, APP 5UTR inh 95, Ba/F3 V617F tox 72 | IEC-6 tox confirm 48
COc1ccccc1C(=O)Nc1ccc2c(c1)nc(CCNC(=O)c1ccccc1)n2C	BaF3 parental 76, IEC-6 tox 60, Ba/F3 V617F tox 85 (no result: APP 5UTR inh) | IEC-6 tox confirm 43
C=CCn1c(O)c(N=NC(=S)Nc2ccccc2F)c2ccccc21	none
CC(C)c1ccc(NC(=O)CCc2ccccc2)cc1	IEC-6 tox 29 (no result: BaF3 parental, APP 5UTR inh, Ba/F3 V617F tox) | IEC-6 tox confirm 52
CCC(=O)NC(c1ccc(C)cc1)c1ccc2cccnc2c1O (centres undefined)	KLF5 inhibitor 73, IEC-6 tox 61 (no result: BaF3 parental, APP 5UTR inh, Ba/F3 V617F tox) | IEC-6 tox confirm 82
Cc1nc2ccccc2c2oc(C(=O)N3CCC(N4CCCCC4)CC3)cc12	none
O=C(N/N=C/c1c(Cl)cccc1Cl)c1n[nH]c2c1CCCC2	none
CCOc1ccc2c(c1)OC(c1ccc(OC)cc1)(C(F)(F)F)NC2=O (centres undefined)	BaF3 parental 76.8, IEC-6 tox 81.0, APP 5UTR inh 90.7, Ba/F3 V617F tox 78.3 | IEC-6 tox confirm 54.9
COc1cc(/C=N/NC(=O)C(=O)/C=C2\NC3(CCCC3)Cc3ccccc32)ccc1O	none
COc1ccc(-c2nn(-c3ccccc3C)cc2CNCc2cccnc2)cc1F	none
CCOC(=O)C1=C(C)N=C(SC)N(C)C1c1ccccc1 (centres undefined)	none
COc1ccc(C(=O)c2ccc(N(C)C)cc2)c(OC)c1	BaF3 parental 52, IEC-6 tox 54, APP 5UTR inh 78, Ba/F3 V617F tox 50 | IEC-6 tox confirm 53
CCN(c1ccccc1)S(=O)(=O)c1ccc(OC)c(NC(=O)CNCC(C)O)c1 (centres undefined)	none
CCCn1c(SCC(=O)Nc2ccccc2OC)nnc1-c1ccco1	IEC-6 tox 35 (no result: BaF3 parental, APP 5UTR inh, Ba/F3 V617F tox) | IEC-6 tox confirm inactive
CCN(CC(=O)Nc1ccccc1OC)CC(=O)Nc1ccccc1C(F)(F)F	none
O=C(N=Nc1c(O)[nH]c2ccc(Br)cc12)c1ccccc1-n1cccc1	BaF3 parental 77.0, IEC-6 tox 55.1, APP 5UTR inh 91.6, Ba/F3 V617F tox 76.8 | IEC-6 tox confirm 53.5
COc1cc2c(cc1OC)C(c1ccccc1)=NCC2	none
COc1cc(OC)c(NC2=CC(=O)C(=O)c3ccccc32)cc1Cl	IEC-6 tox 78 (no result: BaF3 parental, APP 5UTR inh, Ba/F3 V617F tox) | IEC-6 tox confirm 31
O=c1c2ccccc2nc(/C=C/c2ccc([N+](=O)[O-])cc2)n1CCCO	none
CC(=O)NC1=NN(C(C)=O)C(C)(c2ccccc2)S1 (centres undefined)	BaF3 parental 61.1, IEC-6 tox 64.0, APP 5UTR inh 49.3, Ba/F3 V617F tox 67.0 | IEC-6 tox confirm 45.0
Oc1[nH]c2ccc(Br)cc2c1N=NC(=S)Nc1ccc(F)cc1	IEC-6 tox 21.9 (no result: APP 5UTR inh) | IEC-6 tox confirm inactive
CCCCCCCCn1c2c(c(=N)c3ccccc31)CCC2	BaF3 parental 82, IEC-6 tox 40, Ba/F3 V617F tox 99 | IEC-6 tox confirm 37
O=C(Oc1ccccc1-c1nnco1)c1ccc(Cl)cc1	IEC-6 tox 33 | IEC-6 tox confirm inactive
CCn1c(=O)c2sccc2n2c(CCCC(=O)NC3CCN(Cc4ccccc4)CC3)nnc12	none (no result: BaF3 parental, APP 5UTR inh, Ba/F3 V617F tox)
CCn1c(Cl)c(C=O)s/c1=N\S(=O)(=O)c1ccccc1	BaF3 parental 103, IEC-6 tox 96, Ba/F3 V617F tox 99 (no result: APP 5UTR inh) | IEC-6 tox confirm 91
O=C(CCn1c(=S)oc2ccccc21)NC1CCCCCC1	none (no result: APP 5UTR inh)
C[C@H](NC(=O)c1ccccc1)C(=O)N1CCC2(CC1)NCCc1[nH]cnc12	none (no result: BaF3 parental, APP 5UTR inh, Ba/F3 V617F tox)
COCCOC(=O)c1[nH]c2c(c1C)C(=O)CC(c1ccccc1)C2 (centres undefined)	BaF3 parental 75, IEC-6 tox 84, APP 5UTR inh 92, Ba/F3 V617F tox 74 | IEC-6 tox confirm 56
Fc1ccc(C2CC(c3ccco3)=Nc3ccccc3S2)cc1 (centres undefined)	none
CC(C)=NNC(=O)C1=NNC(=O)C1	none (no result: APP 5UTR inh)
Cc1ccc(CNC(=O)C2CCCN(C(=O)Nc3ccc(F)cc3)C2)cc1 (centres undefined)	none (no result: BaF3 parental, APP 5UTR inh, Ba/F3 V617F tox)
CSc1nc2ccc(NC(=O)C3CCCO3)cc2s1 (centres undefined)	none
O=C(Nc1ccc(N2CCOCC2)cc1)Nc1ccc2nc(-c3ccco3)c(-c3ccco3)nc2c1	IEC-6 tox 23 | IEC-6 tox confirm 37
COC(=O)C1=C(NC(C)=O)CCS1	IEC-6 tox 22.8 | IEC-6 tox confirm inactive
CCn1c2ccccc2c2nnc(SCC(=O)Nc3c(C)n(C)n(-c4ccccc4)c3=O)nc21	none
CSc1nnc(C(C)(C)C)c(=O)n1/N=C/c1ccc(C(C)C)cc1	none (no result: APP 5UTR inh)
